This note sets out measurements from PubChem BioAssay (EPA / NIEHS).

Structures are written as SMILES. Results filed as inconclusive are left out. Activity calls are given as the source filed them. Rule for the calls, unless noted: active = hit-call score of the fitted dose curve at least 0.9, where 1 is the maximum; inconclusive = response in the unintended direction; inactive = score below 0.9.

Assay [1] deals with Bile acid receptor (Homo sapiens) (UniProt Q96RI1). The assay can be described thus: ATG_IR1_CIS: Attagene CIS-FACTORIAL HepG2 Assay for human Nuclear Receptor Subfamily 1 Group H Member 4 (NR1H4), IR1 submotif (AID 2282946; active = hit-call score of the fitted dose curve at least 0.9, where 1 is the maximum; inactive = score below 0.9). As to conditions: IR1 reporter transcription, actives raise or lower the signal. Put shortly: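 HepG2 cells transiently transfected with multiplexed cis-element reporter units read endogenous transcription factor activity. After 24 h compound exposure, reporter mRNA was quantified by RT-PCR, fluorescent labelling, HpaI digestion and capillary electrophoresis; bidirectional fitting versus DMSO baseline.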

Assay [2] can be described thus: ATG_PBREM_CIS: Attagene CIS-FACTORIAL HepG2 Assay for human Phenobarbital-responsive Enhancer Module (PBREM) (AID 2282955; active = hit-call score of the fitted dose curve at least 0.9, where 1 is the maximum; inactive = score below 0.9). As to conditions: HepG2 PBREM cis-reporter, Attagene multiplexed transcription; actives raise or lower the signal. The method in brief: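 HepG2 cells transiently transfected with multiple cis-regulated reporter transcription units; endogenous factor activity at the PBREM element measured as reporter mRNA 24 h after dosing, via RT-PCR and capillary electrophoresis of fluorescent fragments; bidirectional fitting versus DMSO.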

Assay [3] deals with Nuclear receptor subfamily 1 group I member 3 (Homo sapiens) (UniProt Q14994). The experiment in a line: ATG_CAR_TRANS: Attagene TRANS-FACTORIAL HepG2 Assay for human Constitutive Androstane Receptor (CAR) (AID 2282969).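 Note: activators raise reporter mRNA above DMSO so AC50 marks induction.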 The conditions noted are these: HepG2 Attagene TRANS-FACTORIAL CAR reporter. Put shortly: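 Signal is reporter mRNA induction relative to DMSO, measured 24 h after dosing by RT-PCR with fluorescent primer extension and capillary electrophoresis. Human HepG2 liver cells carried transiently transfected chimeric NR-Gal4/GAL4-UAS reporter constructs.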

Assay [4] in a line: ATG_GAL4_TRANS: Attagene TRANS-FACTORIAL HepG2 Assay for GAL4 (Internal Marker) (AID 2282976). The conditions noted are these: HepG2 Attagene TRANS GAL4 internal marker reporter. Put shortly: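 First, HepG2 cells were transfected with reporter units under GAL4-UAS control. Next, they were treated with chemical for 24 h. Finally, RNA was reverse-transcribed, PCR-amplified, FAM-labelled and resolved by capillary electrophoresis, with induction scored against DMSO.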

Assay [5] deals with Glucocorticoid receptor (Homo sapiens) (UniProt P04150). The experiment in a line: ATG_GR_TRANS: Attagene TRANS-FACTORIAL HepG2 Assay for human Glucocorticoid Receptor (GR) (AID 2282978).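 Note: activators score as hits since higher reporter transcript over DMSO is fitted.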 The conditions noted are these: HepG2 Attagene TRANS GR reporter, mRNA transcription. The method in brief:
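HepG2 cells transiently transfected with multiplexed reporter units in which chimeric NR-GAL4 proteins drive GAL4-UAS reporters; 24 h compound exposure. Reporter mRNA measured by RT-PCR, 6-FAM labelling, HpaI digestion and capillary electrophoresis; gain-of-signal fitted versus DMSO.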

The target in assay [6] is Nuclear receptor subfamily 4 group A member 2 (Homo sapiens) (UniProt P43354). The assay can be described thus: ATG_NURR1_TRANS: Attagene TRANS-FACTORIAL HepG2 Assay for human Nuclear Receptor Related Protein 1 (NURR1) (AID 2282985). The conditions noted are these: HepG2 Attagene TRANS reporter, mRNA readout. The method in brief:
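Reporter transcript induction, measured by RT-PCR with fluorescent labelling, HpaI digestion and capillary electrophoresis, after 24 hr dosing of human HepG2 cells transiently expressing an exogenous NR-Gal4 fusion with GAL4-UAS-driven reporters; DMSO as baseline.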

Assay [7] addresses human Peroxisome Proliferator-activated Receptor alpha (PPARa), PPARA (gene 5465) (UniProt Q07869). The experiment in a line: ATG_PPARa_TRANS: Attagene TRANS-FACTORIAL HepG2 Assay for human Peroxisome Proliferator-activated Receptor alpha (PPARa) (AID 2283001). The method in brief: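 Reporter transcripts quantified by RT-PCR plus capillary electrophoresis after 24 h treatment, fitted upward relative to DMSO. Cells: human HepG2 transiently carrying multiple GAL4-UAS reporter units driven by NR-Gal4 chimeras.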

For assay [8], the target named is human Peroxisome Proliferator-activated Receptor delta (PPARd), PPARD (gene 5467) (UniProt Q03181). The experiment in a line: ATG_PPARd_TRANS: Attagene TRANS-FACTORIAL HepG2 Assay for human Peroxisome Proliferator-activated Receptor delta (PPARd) (AID 2283002). The method in brief: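 Read-out is induced reporter mRNA, quantified by RT-PCR with fluorescent labelling and capillary electrophoresis after 24 h dosing. Cells are HepG2 transiently carrying multiple GAL4-UAS reporter units driven by exogenous NR-GAL4 chimeras; DMSO serves as baseline.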

Assay [9] concerns the target Peroxisome proliferator-activated receptor gamma (Homo sapiens) (UniProt P37231). The assay can be described thus: ATG_PPARg_TRANS: Attagene TRANS-FACTORIAL HepG2 Assay for human Peroxisome Proliferator-activated Receptor-gamma (PPARg) (AID 2283007). Put shortly: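 HepG2 cells transiently transfected with multiplexed GAL4-UAS reporter units and exogenous chimeric NR-Gal4 proteins; reporter mRNA quantified after 24 h compound exposure by RT-PCR, fluorescent labelling, HpaI digestion and capillary electrophoresis; gain-of-signal fitted versus DMSO baseline.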

A short description of assay [10]: TOX21_p53_BLA_p2_viability: Viability Assessment in the Tox21 HCT-116 p53 Agonism Beta-lactamase Assay, Phase 2 (AID 2283591).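 Note: compound exposure lasted 16 h at 37 °C; actives lower the ATP signal meaning cytotoxicity.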 The method in brief:
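Cytotoxicity readout: CellTiter-Glo ATP luminescence, 30 min at room temperature, after the beta-lactamase read. Cells were HCT116 exposed 16 h at 37C to compounds pin-transferred at 217-fold dilution from DMSO stocks.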

Assay [11] can be described thus: TOX21_p53_BLA_p3_viability: Viability Assessment in the Tox21 HCT-116 p53 Agonism Beta-lactamase Assay, Phase 3 (AID 2283593).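 Note: cells exposed to compound for 16 h before reading.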 Put shortly:
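Cellular ATP was quantified by CellTiter-Glo luminescence, read after 30 min at room temperature. Beforehand, HCT116 cells (4000/well) received compound 5 h post-seeding, 217-fold diluted from DMSO, then incubated 16 h at 37C.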

Assay [12] in a line: TOX21_p53_BLA_p4_viability: Viability Assessment in the Tox21 HCT-116 p53 Agonism Beta-lactamase Assay, Phase 4 (AID 2283597).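 Note: hits lower the luminescence signal meaning cytotoxicity.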 Put shortly: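 Readout: ATP luminescence (CellTiter-Glo), measured 30 min after reagent addition at RT. The reagent followed a 2 h CCF4-AM incubation, and the cells had been exposed to compound for 16 h at 37C.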
The target of assay [13] is Retinoic acid receptor alpha (Homo sapiens) (UniProt P10276). The experiment in a line: ATG_DR5_RAR_CIS: Attagene CIS-FACTORIAL HepG2 Assay for human Retinoic Acid Receptor Alpha (RARE), DR5 submotif (AID 2282934; active = hit-call score of the fitted dose curve at least 0.9, where 1 is the maximum; inactive = score below 0.9). The conditions noted are these: HepG2 Attagene cis-factorial RARE DR5 reporter, mRNA; actives raise or lower the signal. Put shortly:
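Reporter transcripts from a DR5-regulated unit, measured via RT-PCR plus capillary electrophoresis, reflect endogenous RAR activity in transiently transfected human HepG2 liver cells. Exposure lasted 24 h; gain or loss of signal scored against DMSO.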

A short description of assay [14]: ATG_M_32_TRANS: Attagene TRANS-FACTORIAL HepG2 Assay for M32 Transcription Factor (Internal Marker) (AID 2282984).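 Note: transcript level of a background control reporter unit measured by RT-PCR and capillary electrophoresis.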 As to conditions: HepG2 Attagene TRANS M32 internal marker reporter. Put shortly: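 Internal background reporter in transfected HepG2: after 24 h chemical exposure, RNA reverse-transcribed, reporter cDNA amplified, fluorescently labelled and HpaI-cut, then sized by capillary electrophoresis. Gain of signal fitted against DMSO control.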

In assay [15] the target is human RAR-related Orphan Receptor beta (RORb), RORB (gene 6096) (UniProt Q92753). The experiment in a line: ATG_RORb_TRANS: Attagene TRANS-FACTORIAL HepG2 Assay for human RAR-related Orphan Receptor beta (RORb) (AID 2283010). The method in brief: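 Transfect HepG2 with multiple GAL4-UAS reporter transcription units; dose chemicals for 24 h; isolate RNA, reverse-transcribe and PCR-amplify reporter sequences; label, digest and resolve fragments by capillary electrophoresis; fit increases relative to DMSO.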

In assay [16] the target is human Thyroid Receptor alpha (THRa1), THRA (gene 7067) (UniProt P10827). The experiment in a line: ATG_THRa1_TRANS: Attagene TRANS-FACTORIAL HepG2 Assay for human Thyroid Receptor alpha (THRa1) (AID 2283014). The method in brief:
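Reporter transcript induction, read by capillary electrophoresis of 6-FAM-labelled RT-PCR products, reflects activity of a transfected THRa1-Gal4 fusion in HepG2 liver cells. Cells were dosed for 24 h; activity was fitted in the positive direction against DMSO.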

Assay [17] concerns the target human Vitamin D Receptor (VDR), VDR (gene 7421) (UniProt P11473). The experiment in a line: ATG_VDR_TRANS: Attagene TRANS-FACTORIAL HepG2 Assay for human Vitamin D Receptor (VDR) (AID 2283022). Put shortly: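 Steps: transfect HepG2 with GAL4-UAS-driven reporter constructs; dose compounds 24 h; isolate RNA, reverse-transcribe, PCR-amplify with 6-FAM-labelled primer extension and HpaI digestion; quantify fragments by capillary electrophoresis relative to DMSO.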

Assay [18] can be described thus: CCTE_Harrill_HTTr_Apoptosis_MCF7: CCTE's 6-hour Apoptosis Assessment for the High-Throughput Transcriptomics (HTTr) Platform, in MCF-7 cells cultured in DMEM + 10% fetal bovine serum, Harrill Lab (AID 2284011; active = hit-call score of the fitted dose curve at least 0.9, where 1 is the maximum; inactive = score below 0.9). Put shortly:
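MCF-7 (DMEM + 10% FBS), 384-well; 8-pt dilution series, 6 h chemical exposure; caspase-3/7 activation via CellEvent Caspase 3/7 Green, HCI; bidirectional fit vs DMSO.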

Assay [19] deals with Oxysterols receptor LXR-alpha (Homo sapiens) (UniProt Q13133). The experiment in a line: ATG_LXRa_TRANS: Attagene TRANS-FACTORIAL HepG2 Assay for human Liver X Receptor alpha (LXRa) (AID 2282980). The conditions noted are these: HepG2 Attagene TRANS reporter, LXRa transactivation. The method in brief: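 Transfect HepG2 with GAL4-UAS multiplex reporter constructs (TRANS format, chimeric receptor-GAL4); treat 24 h; extract RNA, reverse-transcribe, PCR-amplify, FAM-label, HpaI-digest; resolve fragments by capillary electrophoresis. Upward response vs DMSO.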

Assay [20] concerns the target Oxysterols receptor LXR-beta (Homo sapiens) (UniProt P55055). The experiment in a line: ATG_LXRb_TRANS: Attagene TRANS-FACTORIAL HepG2 Assay for human Liver X Receptor beta (LXRb) (AID 2282981). As to conditions: HepG2 Attagene TRANS GAL4-LXRb reporter, mRNA. The method in brief: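 After 24 h chemical treatment of transfected HepG2 cells carrying exogenous NR-Gal4 chimeras, reporter mRNA was quantified by fluorescent RT-PCR and capillary electrophoresis; activity taken as increase over DMSO controls.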

Sequence of human Peroxisome Proliferator-activated Receptor delta (PPARd), PPARD (gene 5467) (Q03181 whole entry, looked up, the tested form may be a part): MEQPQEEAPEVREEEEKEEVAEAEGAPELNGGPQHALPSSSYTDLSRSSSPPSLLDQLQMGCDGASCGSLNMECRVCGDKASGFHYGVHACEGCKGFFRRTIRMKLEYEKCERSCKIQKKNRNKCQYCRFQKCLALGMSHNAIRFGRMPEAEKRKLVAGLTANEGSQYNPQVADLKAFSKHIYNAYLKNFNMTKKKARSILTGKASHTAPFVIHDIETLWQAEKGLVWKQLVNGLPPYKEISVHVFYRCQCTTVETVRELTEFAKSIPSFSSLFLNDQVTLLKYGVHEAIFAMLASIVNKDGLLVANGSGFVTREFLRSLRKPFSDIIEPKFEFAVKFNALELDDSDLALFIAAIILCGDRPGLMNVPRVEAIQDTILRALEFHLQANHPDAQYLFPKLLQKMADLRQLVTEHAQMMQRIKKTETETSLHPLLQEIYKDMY
Sequence of Oxysterols receptor LXR-alpha (Homo sapiens) (Q13133 whole entry, looked up, the tested form may be a part): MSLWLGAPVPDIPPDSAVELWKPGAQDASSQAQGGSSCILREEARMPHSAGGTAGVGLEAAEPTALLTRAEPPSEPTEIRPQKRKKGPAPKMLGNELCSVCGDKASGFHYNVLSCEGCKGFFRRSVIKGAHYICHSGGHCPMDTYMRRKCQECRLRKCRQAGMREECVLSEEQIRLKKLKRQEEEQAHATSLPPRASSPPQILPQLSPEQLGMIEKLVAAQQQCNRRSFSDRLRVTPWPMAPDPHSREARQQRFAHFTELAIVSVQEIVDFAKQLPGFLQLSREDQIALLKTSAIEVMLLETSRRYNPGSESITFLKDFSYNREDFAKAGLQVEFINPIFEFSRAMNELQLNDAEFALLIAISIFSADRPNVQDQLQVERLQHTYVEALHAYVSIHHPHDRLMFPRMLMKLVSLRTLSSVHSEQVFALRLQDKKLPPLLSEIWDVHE
Sequence of human Thyroid Receptor alpha (THRa1), THRA (gene 7067) (P10827 whole entry, looked up, the tested form may be a part): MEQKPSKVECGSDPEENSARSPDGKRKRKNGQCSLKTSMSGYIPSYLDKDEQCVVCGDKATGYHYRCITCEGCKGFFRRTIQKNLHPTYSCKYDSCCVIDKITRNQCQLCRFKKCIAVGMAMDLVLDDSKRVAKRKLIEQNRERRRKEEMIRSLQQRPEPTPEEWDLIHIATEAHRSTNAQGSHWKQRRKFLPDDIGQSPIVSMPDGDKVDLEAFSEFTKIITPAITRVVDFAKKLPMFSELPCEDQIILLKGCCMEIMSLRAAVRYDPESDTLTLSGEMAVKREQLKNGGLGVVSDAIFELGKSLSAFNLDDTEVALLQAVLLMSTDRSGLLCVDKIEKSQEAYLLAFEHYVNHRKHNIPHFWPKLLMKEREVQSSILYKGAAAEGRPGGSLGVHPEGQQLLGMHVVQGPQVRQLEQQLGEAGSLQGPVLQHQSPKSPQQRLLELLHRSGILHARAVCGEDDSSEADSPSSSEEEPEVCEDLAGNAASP
Sequence of human Peroxisome Proliferator-activated Receptor alpha (PPARa), PPARA (gene 5465) (Q07869 whole entry, looked up, the tested form may be a part): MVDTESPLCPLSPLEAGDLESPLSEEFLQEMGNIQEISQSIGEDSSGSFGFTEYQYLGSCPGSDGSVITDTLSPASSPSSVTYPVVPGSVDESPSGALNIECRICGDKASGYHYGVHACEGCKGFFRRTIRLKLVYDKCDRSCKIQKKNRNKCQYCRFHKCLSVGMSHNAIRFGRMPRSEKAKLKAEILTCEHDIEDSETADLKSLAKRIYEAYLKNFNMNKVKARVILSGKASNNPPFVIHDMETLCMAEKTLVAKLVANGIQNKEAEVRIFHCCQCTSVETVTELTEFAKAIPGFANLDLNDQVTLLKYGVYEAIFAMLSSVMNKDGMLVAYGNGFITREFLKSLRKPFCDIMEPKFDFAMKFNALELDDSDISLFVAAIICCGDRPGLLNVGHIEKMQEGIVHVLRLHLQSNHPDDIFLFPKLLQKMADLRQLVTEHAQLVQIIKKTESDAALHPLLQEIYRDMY
Sequence of Nuclear receptor subfamily 1 group I member 3 (Homo sapiens) (Q14994 whole entry, looked up, the tested form may be a part): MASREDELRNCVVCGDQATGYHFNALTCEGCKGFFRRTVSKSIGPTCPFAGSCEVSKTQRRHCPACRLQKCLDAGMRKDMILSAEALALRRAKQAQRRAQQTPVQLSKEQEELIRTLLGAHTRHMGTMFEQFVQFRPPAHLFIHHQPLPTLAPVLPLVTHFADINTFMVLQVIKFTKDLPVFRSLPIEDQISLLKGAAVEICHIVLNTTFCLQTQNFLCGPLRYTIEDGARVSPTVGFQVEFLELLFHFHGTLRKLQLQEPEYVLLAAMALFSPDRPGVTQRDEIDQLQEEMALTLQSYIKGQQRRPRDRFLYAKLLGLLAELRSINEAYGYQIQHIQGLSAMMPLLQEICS
Sequence of Retinoic acid receptor alpha (Homo sapiens) (P10276 whole entry, looked up): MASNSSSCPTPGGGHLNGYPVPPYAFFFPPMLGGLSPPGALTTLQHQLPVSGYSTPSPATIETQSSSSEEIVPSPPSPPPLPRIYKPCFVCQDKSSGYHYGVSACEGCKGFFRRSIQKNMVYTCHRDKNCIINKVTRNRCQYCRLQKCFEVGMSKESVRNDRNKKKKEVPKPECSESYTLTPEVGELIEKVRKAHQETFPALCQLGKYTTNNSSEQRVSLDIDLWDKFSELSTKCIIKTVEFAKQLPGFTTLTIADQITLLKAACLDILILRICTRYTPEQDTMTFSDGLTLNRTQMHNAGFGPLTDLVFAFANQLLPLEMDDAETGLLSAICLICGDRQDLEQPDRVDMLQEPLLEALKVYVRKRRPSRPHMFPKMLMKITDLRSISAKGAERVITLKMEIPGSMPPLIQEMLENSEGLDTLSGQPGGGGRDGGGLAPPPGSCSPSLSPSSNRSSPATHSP
Sequence of Oxysterols receptor LXR-beta (Homo sapiens) (P55055 whole entry, looked up, the tested form may be a part): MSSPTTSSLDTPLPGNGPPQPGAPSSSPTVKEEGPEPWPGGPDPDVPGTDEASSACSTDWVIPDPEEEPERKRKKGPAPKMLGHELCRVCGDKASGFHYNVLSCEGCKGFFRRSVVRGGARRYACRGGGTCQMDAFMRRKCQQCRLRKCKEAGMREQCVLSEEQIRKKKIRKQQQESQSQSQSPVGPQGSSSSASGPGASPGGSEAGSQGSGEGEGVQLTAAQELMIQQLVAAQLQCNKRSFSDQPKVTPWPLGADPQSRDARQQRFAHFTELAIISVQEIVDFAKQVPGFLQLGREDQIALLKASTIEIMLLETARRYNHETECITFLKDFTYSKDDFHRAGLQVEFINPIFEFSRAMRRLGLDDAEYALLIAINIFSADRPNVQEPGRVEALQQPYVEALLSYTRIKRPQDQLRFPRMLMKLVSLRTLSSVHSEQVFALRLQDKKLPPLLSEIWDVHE
Sequence of Bile acid receptor (Homo sapiens) (Q96RI1 whole entry, looked up): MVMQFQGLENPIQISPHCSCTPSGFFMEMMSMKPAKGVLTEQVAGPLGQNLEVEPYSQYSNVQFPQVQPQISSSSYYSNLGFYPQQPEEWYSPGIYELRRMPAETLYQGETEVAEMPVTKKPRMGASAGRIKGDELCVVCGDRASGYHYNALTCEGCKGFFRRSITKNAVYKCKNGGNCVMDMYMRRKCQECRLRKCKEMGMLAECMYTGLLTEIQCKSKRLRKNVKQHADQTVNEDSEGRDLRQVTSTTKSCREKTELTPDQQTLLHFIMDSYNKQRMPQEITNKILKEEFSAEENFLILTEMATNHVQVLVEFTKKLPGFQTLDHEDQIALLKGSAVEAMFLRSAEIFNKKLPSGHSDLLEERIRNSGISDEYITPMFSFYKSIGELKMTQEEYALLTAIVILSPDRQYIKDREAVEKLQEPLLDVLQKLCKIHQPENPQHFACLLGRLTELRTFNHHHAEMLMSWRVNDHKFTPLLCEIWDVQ
Sequence of human RAR-related Orphan Receptor beta (RORb), RORB (gene 6096) (Q92753 whole entry, looked up, the tested form may be a part): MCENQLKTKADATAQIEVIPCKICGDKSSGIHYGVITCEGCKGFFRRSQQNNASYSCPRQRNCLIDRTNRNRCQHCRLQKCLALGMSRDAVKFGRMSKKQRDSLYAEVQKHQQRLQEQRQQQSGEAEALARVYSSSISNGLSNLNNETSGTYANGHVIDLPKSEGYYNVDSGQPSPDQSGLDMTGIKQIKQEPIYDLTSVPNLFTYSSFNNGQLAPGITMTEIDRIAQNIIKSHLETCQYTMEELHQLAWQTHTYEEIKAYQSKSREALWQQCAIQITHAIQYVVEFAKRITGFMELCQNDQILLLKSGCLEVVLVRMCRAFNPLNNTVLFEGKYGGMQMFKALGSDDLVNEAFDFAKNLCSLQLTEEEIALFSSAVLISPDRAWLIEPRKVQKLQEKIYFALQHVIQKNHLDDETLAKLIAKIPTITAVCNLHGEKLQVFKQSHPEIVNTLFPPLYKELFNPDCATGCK
Sequence of Nuclear receptor subfamily 4 group A member 2 (Homo sapiens) (P43354 whole entry, looked up, the tested form may be a part): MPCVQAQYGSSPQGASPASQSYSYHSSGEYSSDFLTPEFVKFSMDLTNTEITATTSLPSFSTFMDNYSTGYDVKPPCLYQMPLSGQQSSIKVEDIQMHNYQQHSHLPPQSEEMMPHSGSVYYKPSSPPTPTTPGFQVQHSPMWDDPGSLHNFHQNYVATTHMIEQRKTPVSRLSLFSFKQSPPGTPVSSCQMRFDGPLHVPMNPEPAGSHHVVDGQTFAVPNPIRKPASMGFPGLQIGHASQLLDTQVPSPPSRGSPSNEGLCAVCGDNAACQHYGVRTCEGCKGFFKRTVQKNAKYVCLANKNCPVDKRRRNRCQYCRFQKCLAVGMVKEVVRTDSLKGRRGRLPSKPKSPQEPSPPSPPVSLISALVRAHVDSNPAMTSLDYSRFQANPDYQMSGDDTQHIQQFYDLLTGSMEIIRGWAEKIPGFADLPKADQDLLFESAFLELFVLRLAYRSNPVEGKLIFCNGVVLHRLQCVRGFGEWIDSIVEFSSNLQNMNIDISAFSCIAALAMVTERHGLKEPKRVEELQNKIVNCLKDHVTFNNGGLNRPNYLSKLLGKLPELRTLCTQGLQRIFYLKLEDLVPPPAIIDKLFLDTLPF

Consider `CCC(C)c1cc([N+](=O)[O-])cc([N+](=O)[O-])c1OC(=O)C=C(C)C` (stereo not drawn), for which the AC50 (commonly the concentration giving half of the maximal activity seen) is 26.5 µM (active) in [1], 1.05 µM (active) in [9] and 13.2 µM (active) in [12]. For the same compound, the result in [2], in assay [3], in assay [4], in [5], in assay [6] and in [7] was inactive. In addition, the call in assay [8], in [10] and in assay [11] was inactive.
On to `O=C(O)CCl`, for which the result in assay [13], in [14], in assay [7], in assay [15] and in assay [16] was inactive.
On to `CC1CCC(=O)O1` (stereo not drawn), for which the compound was called inactive in assay [5], in assay [6], in assay [15] and in [16].
With `Cl/C=C\CCl`, the compound was classed as inactive in assay [13], in assay [4], in assay [5], in assay [7], in [8] and in [16]. For the same compound, the compound was called inactive in [17] and in [18].
As to `CCC(Br)(CC)C(=O)NC(N)=O`, the call in assay [13], in assay [1], in assay [2], in assay [19], in [16] and in assay [17] was inactive.
Take `O=P1(NCCCl)OCCCN1CCCl` (stereo not drawn): the call in assay [13], in [2], in assay [5], in assay [20], in assay [7] and in assay [9] was inactive. The outcome in assay [15] and in assay [18] was inactive.
`Cc1ccc(C)c2ccccc12`: the result in assay [1], in [2], in assay [3], in [19], in [20] and in [14] was inactive. The compound was called inactive in [6], in assay [7], in [8], in [15] and in [16].
As to `CCOP(=O)(OCC)Oc1ccc([N+](=O)[O-])cc1`, the compound was classed as inactive in assay [13], in assay [1], in assay [3], in assay [19], in assay [20] and in assay [14]. The compound was classed as inactive in assay [8], in [9], in assay [15], in assay [16], in assay [17] and in assay [11]. Besides, the result in [12] and in assay [18] was inactive.
